Active and inactive are the calls of the source. The calls were made as follows: active = hit-call score of the fitted dose curve at least 0.9, where 1 is the maximum; inactive = score below 0.9.
Molecular target: human Protein Kinase D2 (PKD2), PRKD2 (gene 25865) (UniProt Q9BZL6)
Experiment: NVS_ENZ_hPKD2: NovaScreen (NVS) Enzymatic Assay for human Protein Kinase D2 (PKD2)
Method: NVS_ENZ_hPKD2 is a biochemical, single-readout assay that uses extracted gene-proteins in a cell-free assay. Measurements were taken 1 hour after chemical dosing in a 384-well plate.NVS_ENZ_hPKD2 is one of one assay component(s) measured or calculated from the NVS_ENZ_hPKD2 assay. It is designed to make measurements of enzyme activity, a form of enzyme reporter, as detected with fluorescence intensity signals by Fluorescence and electrophoretic mobility shift technology.Data from the assay component NVS_ENZ_hPKD2 was analyzed into 1 assay endpoint. This assay endpoint, NVS_ENZ_hPKD2, was analyzed in the positive analysis fitting direction relative to DMSO as the negative control and baseline of activity. Using a type of enzyme reporter, loss-of-signal activity can be used to understand changes in the enzymatic activity as they relate to the gene PRKD2. Furthermore, this assay endpoint can be referred to as a primary readout, because this assay has produced multiple assay endpoints where this one serves a enzymatic activity function. To generalize the intended target to other relatable targets, this assay endpoint is annotated to the kinase intended target family, where the subfamily is serine/threonine kinase. […]

Chain of human Protein Kinase D2 (PKD2), PRKD2 (gene 25865) (Q9BZL6 whole entry, looked up): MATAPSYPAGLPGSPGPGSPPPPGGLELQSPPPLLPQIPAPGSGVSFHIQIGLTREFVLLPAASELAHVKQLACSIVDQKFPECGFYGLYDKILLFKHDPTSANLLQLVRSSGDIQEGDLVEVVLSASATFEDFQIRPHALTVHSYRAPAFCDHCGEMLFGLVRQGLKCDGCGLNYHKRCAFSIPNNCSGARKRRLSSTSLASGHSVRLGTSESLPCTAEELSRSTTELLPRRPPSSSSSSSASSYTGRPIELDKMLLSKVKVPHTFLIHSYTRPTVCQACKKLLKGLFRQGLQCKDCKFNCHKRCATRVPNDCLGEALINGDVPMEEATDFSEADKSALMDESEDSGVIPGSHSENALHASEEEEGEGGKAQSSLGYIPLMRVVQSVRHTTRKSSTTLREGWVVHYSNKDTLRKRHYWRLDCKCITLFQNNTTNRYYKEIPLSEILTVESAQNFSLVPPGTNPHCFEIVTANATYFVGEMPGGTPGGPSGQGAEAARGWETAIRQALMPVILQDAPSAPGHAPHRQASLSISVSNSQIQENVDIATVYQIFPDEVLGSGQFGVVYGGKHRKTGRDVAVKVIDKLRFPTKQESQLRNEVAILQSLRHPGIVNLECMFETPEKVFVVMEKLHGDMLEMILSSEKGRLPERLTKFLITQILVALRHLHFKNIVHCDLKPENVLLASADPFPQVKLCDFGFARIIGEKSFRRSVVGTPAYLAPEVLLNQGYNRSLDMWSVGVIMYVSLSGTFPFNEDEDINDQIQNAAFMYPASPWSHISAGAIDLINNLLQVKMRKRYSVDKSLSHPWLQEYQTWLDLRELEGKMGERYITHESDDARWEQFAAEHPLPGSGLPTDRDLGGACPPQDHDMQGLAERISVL

Row | Structure (SMILES) | outcome
1 | N#CSCSc1nc2ccccc2s1 | inactive
2 | Oc1ccc(C(c2ccc(O)cc2)C(Cl)(Cl)Cl)cc1 | inactive

— PubChem BioAssay AID2283197 (EPA ToxCast)
